40 molecules from PubChem BioAssay (EPA / NIEHS) can be followed below.

Active and inactive are the calls of the source. How the source made its calls: active means hit-call score of the fitted dose curve at least 0.9, where 1 is the maximum; inactive means score below 0.9.

As usually defined, the AC50 is the midpoint of the concentration-response curve, whichever way the signal moves.

Read-out in this assay: HGF (gene 3082)
Briefly: LTEA_HepaRG_HGF: Life Technologies and Expression Analysis (LTEA) Assay for Hepatocyte Growth Facto (HGF) using HepaRG (AID 2283505). The conditions noted are these: mRNA level, 48 h; actives raise or lower the signal. Here is the method:
LTEA_HepaRG is a cell based, multiplexed-readout assay that uses HepaRG, a human liver cell line, with measurements taken at 48 hours after chemical dosing on a 96-well plate.LTEA_HepaRG_HGF is one of 102 assay component(s) measured in the LTEA HepaRG cell culture assay. It is a marker of Cell proliferation, survival, death.Data from the assay component LTEA_HepaRG_HGF was analyzed into 1 endpoint. This assay endpoint, LTEA_HepaRG_HGF, was analyzed with bidirectional fitting relative to DMSO as the negative control and baseline of activity. Using a type of inducible reporter, measures of mRNA induction for gain or loss-of-signal activity can be used to understand regulation of transcription factor activity. To generalize the intended target to other relatable targets, this assay endpoint is annotated to the growth factor intended target family, where the subfamily is hepatocyte growth factor.
A total of 1060 chemcials from the ToxCast library were tested in eight-point concentration-response experiments. Cell culture and cytotoxicity assays were conducted at Thermo Fisher Scientific's Custom Services facility (Madison, WI). A single lot of human HepaRG cells (Thermo Fisher Scientific, Frederick, MD) was used for the cell culture experiments. 96-well format collagen type I coated plates of human HepaRG cells were prepared using established methods. Briefly, cryopreserved HepaRG cells were thawed, plated at a density of approximately 100,000 cells/well in HepaRG Thaw, Plate, and General Purpose media (HPRG770, Thermo Fisher Scientific), and incubated for 48 hours. 0.5% DMSO was selected as vehicle control to balance the requisite need of DMSO in HepaRG cultures to maintain differentiation (for example, baseline metabolism, proportions of hepatocytes vs. cholangiocytes), while enabling further hepatic receptor pathway activation (for example, PXR and CAR) in response to chemical exposure. 48 hours after plating, the culture medium was replaced with HepaRG Serum-Free Incudtion Media. Cells were exposed to each test chemical in duplicate and maintained in CO2 incubators for another 48 hours. Chemical plates were thawed to room temperature and 200x concentrations of treatment groups were prepared. 8-point conentration-reponse curves were made with the highest exposure at 100 uM, followed by half-log dilutions, all in 0.5% DMSO. Each test plate contained variouse controls, induction positive controls (1mM phenobarbital), cytotoxicity positive controls ([…] aflatoxin B1), vehicle controls (0.5% DMSO), and total lysis controls (0.5% DMSO). Cell morphology images were taken using an Essen IncuCyte FLR automated microscope, with six 96-well plates imaged in about 24 minutes. Images were captured and exported and JPEG files. Spent culture media was transfered to black-well plates for the LDH assay, and remaining media was sorted at -80 C for later use. Cells were treated with RLT buffer and frozen until shipped for gene expression analysis. Total RNA was isolated from the cell suspension in 75 uL of Buffer RLT (Qiagen, Germantown, MD 20874) by Quintiles/Expression Analysis (Durham, NC) using a custom isolation procedure. Total RNA from each plate well was transferred to a preamplification plate. Fluidigm's 96.96 Dynamic ArrayTM (Fluidigm, Amsterdam, the Netherlands) technology was used for gene expression analyses by quantitative reverse transcription polymerase chain reaction (qRT-PCR, performed by Quintiles/Expression Analysis, Durham, NC)89. Standard TaqManTM Assays (Applied Biosystems/ThermoFisher Scientific, Foster City, CA) were used to assess the expression of 93 genes selected based on their selectivity and sensitivity to important hepatic receptors known to be modulated by environmental chemicals; importance in human hepatocyte functionality; and hepatotoxicity. […]
As for `CN1C(=O)CC[C@H]1c1cccnc1`, the molecule was called inactive.

As for `CC[C@H](NC(=O)c1cc(F)ccc1NS(=O)(=O)c1cccc2cccnc12)c1ccccc1`, the call was inactive.

Take `CCCCCCCC[Si](OCC)(OCC)OCC`: the result was inactive.

Consider `CC(O)CC(C)(C)O` (stereo not given), for which the molecule was called inactive.

Take `O=C(Nc1ccc(Cl)cc1)Nc1ccc(Cl)c(Cl)c1`: the AC50 is 50 µM (active).

Turning to `Cc1occc1C(=O)Nc1ccc(C(=O)N2CCC(F)(F)/C(=C\C(=O)N3CCC(N4CCCCC4)CC3)c3ccccc32)cc1`, the molecule was called inactive.

In the case of `CCCCCCCCCCCC[N+](C)(C)C`, the AC50 is 90.1 µM (active).

On to `Cc1cc(F)ccc1-c1cc(N2CC[C@@H](O)[C@H]2CO)ncc1N(C)C(=O)C(C)(C)c1cc(C(F)(F)F)cc(C(F)(F)F)c1`, for which the call was inactive.

On to `CCOC(=O)O[C@H](C)OC(=O)c1ccc2c(c1)cc(C(=O)NC1CCN(C(C)C)CC1)n2Cc1cc(-c2ccc(Cl)s2)on1`, for which the call was inactive.

`CN(C)c1ccc(C(=C2C=CC(=[N+](C)C)C=C2)c2ccc(N(C)C)cc2)cc1`: the molecule was called inactive.

Consider `C[C@]12CC[C@@H]3c4ccc(O)cc4CC[C@H]3[C@@H]1CCC2=O`, for which the outcome was inactive.

Regarding `CN(C)C(=O)C1(N2CCCCC2)CCN(CC[C@@]2(c3ccc(Cl)c(Cl)c3)CN(C(=O)c3ccccc3)CCO2)CC1`, the molecule was classed as inactive.

In the case of `Oc1ccc2ccccc2c1`, the result was inactive.

Take `CCO[Si](CCCNC(N)=O)(OCC)OCC`: the outcome was inactive.

On to `CC1=CC(=O)/C(=C(/C)O)C(=O)O1`, for which the call was inactive.

As to `C[C@]12CC[C@@H]3c4ccc(O)cc4CC[C@H]3[C@@H]1CC[C@H]2O`, the outcome was inactive.

On to `O=C(O)Cn1c(=O)n(Cc2ccc(Br)cc2F)c(=O)c2ccc(Cl)cc21`, for which the molecule was classed as inactive.

Turning to `O=C(O)c1ccccc1C(=O)OCc1ccccc1`, the molecule was classed as inactive.

On to `O=C1CCC(C2CCCCC2)CC1`, for which the molecule was classed as inactive.

Turning to `CCCCCCCCCC(=O)O`, the outcome was inactive.

Consider `Cc1cn([C@H]2C[C@H](N=[N+]=[N-])[C@@H](CO)O2)c(=O)[nH]c1=O`, for which the outcome was inactive.

For `CCCCCCCCCCCCO`, the result was inactive.

In the case of `O=C=NCCCCCCN=C=O`, the molecule was classed as inactive.

On to `NC(=O)c1nc(-c2cccc(-c3cc(F)ccc3OCC(F)(F)C(F)(F)F)c2)n[nH]1`, for which the AC50 was 77.2 µM (active).

With `O=C(O)c1ccccc1-n1cc(C(=O)O)c(=O)c2cc(Nc3c(F)cc(F)cc3Cl)c(Cl)cc21`, the outcome was inactive.

As to `O=c1c(-c2ccc(O)cc2)coc2cc(O)cc(O)c12`, the result was inactive.

Turning to `CCCCCCCCN(C)CCCCCCCC`, the molecule was called inactive.

For the molecule `CO[C@H]1/C=C/O[C@@]2(C)Oc3c(C)c(O)c4c(O)c(c(/C=N/N5CCN(C)CC5)c(O)c4c3C2=O)NC(=O)/C(C)=C\C=C\[C@H](C)[C@H](O)[C@@H](C)[C@@H](O)[C@@H](C)[C@H](OC(C)=O)[C@@H]1C`, the molecule was called inactive.

As for `Cc1ccc(C(C)C)cc1`, the molecule was classed as inactive.

Turning to `CCN(Cc1cccc(S(=O)(=O)O)c1)c1ccc(C(=C2C=CC(=[N+](CC)Cc3cccc(S(=O)(=O)O)c3)C=C2)c2ccccc2S(=O)(=O)[O-])cc1`, the molecule was called inactive.

As for `CCCCCCCCOC(=O)c1cc(O)c(O)c(O)c1`, the molecule was classed as inactive.

As for `CCN(CC)C(=O)c1cc(S(=O)(=O)Cc2ccccc2)c(N2CCC(c3ccccc3)CC2)cc1N(CC)CCN(C)C`, the molecule was classed as inactive.

Regarding `O=CCCCC=O`, the outcome was inactive.

Regarding `Cc1ncc(CO)c(CO)c1O`, the result was inactive.

As to `Cc1cc2c(cc1C(F)(F)F)N(C(=O)Nc1ccc(Oc3cccnc3C)nc1)CC2`, the outcome was inactive.

Consider `CC/C(=C(/CC)c1ccc(O)cc1)c1ccc(O)cc1`, for which the AC50 was 23.6 µM (active).

Consider `CC(C)(O)c1ccc(CNC(=O)c2cccnc2Oc2ccc3nonc3c2)cc1`, for which the molecule was called inactive.

On to `CCCCCCCCCCCO`, for which the result was inactive.

In the case of `CCCC(=O)OCCC(C)C`, the molecule was called inactive.

As to `COCC(C)OCC(C)OCC(C)O` (stereo not given), the molecule was classed as inactive.
